Assay results taken from PubChem BioAssay AID1259325 (C. David Weaver Laboratory, Vanderbilt University, 2017).
Screen size: about 63,000 compounds; about 30 (0.05%) were called active. No rule for the calls is given here. Not all results are given here.

These compounds were tested against G protein-activated inward rectifier potassium channel 2 (Homo sapiens) (UniProt P48051) (assay: activators of human GIRK2 potassium channels (AID 1259325)). Details: HEK293-GIRK2 thallium flux, Thallos fluorescence, MPD.
Chain of G protein-activated inward rectifier potassium channel 2 (Homo sapiens) (P48051 whole entry, looked up): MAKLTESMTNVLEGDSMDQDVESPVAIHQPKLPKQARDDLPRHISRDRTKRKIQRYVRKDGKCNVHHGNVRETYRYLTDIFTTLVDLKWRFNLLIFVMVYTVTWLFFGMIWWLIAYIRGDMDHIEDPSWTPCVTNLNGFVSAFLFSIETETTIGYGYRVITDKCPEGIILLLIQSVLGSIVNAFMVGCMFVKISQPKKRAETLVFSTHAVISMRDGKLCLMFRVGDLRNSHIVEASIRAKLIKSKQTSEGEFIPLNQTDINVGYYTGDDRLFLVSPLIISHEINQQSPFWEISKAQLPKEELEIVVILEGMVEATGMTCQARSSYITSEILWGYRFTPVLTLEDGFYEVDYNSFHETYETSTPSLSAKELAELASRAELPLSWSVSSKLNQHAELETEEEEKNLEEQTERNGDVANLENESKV

outcome, inactive:
Cc1cc(NC(=O)c2ccc([N+](=O)[O-])o2)n(-c2nc3c(F)cccc3s2)n1
O=C(Cc1csc(Nc2ccc(OC(F)(F)F)cc2)n1)NCc1ccncc1
COC(=O)c1ccccc1NS(=O)(=O)c1ccc(N2C(=O)CCC2=O)cc1
Cc1cc(C(=O)Nc2nc3c(C)ccc(Cl)c3s2)on1
COc1ccc(CC(=O)NC2CC(O)C(CO)C2)cc1OC (centres undefined)
Cc1cc(C)c(C)c(S(=O)(=O)N2CCC(S(C)(=O)=O)C2)c1C (centres undefined)
O=C(OC1CN(c2nc3c(Cl)cccc3s2)C1)c1ccc(=O)[nH]n1
O=C(c1ccc(OC(F)(F)F)cc1)N1CCC(CSC2=NCCS2)CC1
COc1ccc(-c2csc(Cc3nc(-c4ccc(C(F)(F)F)cc4)no3)n2)cc1OC
COc1cc(C2c3c(oc4ccc(C)cc4c3=O)C(=O)N2CCO)cc(OC)c1OC (centres undefined)
Cc1oc2cc(OC(=O)N3CCOCC3)ccc2c(=O)c1-c1ccc(Br)cc1
O=C(CSc1nc2ccccc2o1)N1CCN(c2cc(N3CCCCC3)ncn2)CC1
O=C(Nn1cnc2c(cnn2-c2ccccc2)c1=O)c1ccc(Cl)cc1Cl
O=C1/C(=C/c2cc(Br)cc3c2OCOC3)Oc2cc(OC(=O)N3CCOCC3)ccc21
Cc1ccc(Nc2c(C(=O)N3CCOCC3)cnc3ccccc23)cc1C
COc1ccc(NC(=O)CCc2csc(NC(=O)c3ccc[nH]c3=O)n2)cc1Cl
COCCCn1c(C(=O)Nc2cccc(C)c2C)cc2c(=O)n(C)c(=O)n(C)c21
COc1ccc(C2C(C(=O)Nc3ccccc3)=C(C)Nc3nc(C)nn32)cc1OC (centres undefined)
COc1ccccc1OCC#CCNC(=O)CSc1nc2ccccc2s1
CCOc1ccccc1C(=O)Nc1ccc(C)c(N2CCCC2=O)c1
COC(=O)c1ccc(S(=O)(=O)NCCC(O)c2cc(C)oc2C)cc1 (centres undefined)
Cc1nnsc1C(=O)NCC1CCN(C(=O)c2ccoc2)CC1
CCC1CCCCN1C(=O)c1cnc2nc(C)ccc2c1Nc1ccc(S(C)(=O)=O)cc1 (centres undefined)
COc1ccc(NC(=O)c2cn(Cc3ccc(NC(=O)c4ccccc4F)cc3)cn2)cc1
CS(=O)(=O)N1CCc2nc(NC(=O)/C=C/c3ccccc3Cl)sc2C1
C=C1C(=O)O[C@H](CCCCCCCC)C1C(=O)O (some centres undefined)
COc1cc(CN2CC(c3nc4ccc(C)cc4[nH]3)C2)cc(OC)c1
COc1ccc(C(O)=C2C(=O)C(=O)N(c3cc(C)on3)C2c2ccc(C)cc2)cc1OC (centres undefined)
COc1cc(OC)cc(C(=O)Nc2ccc(Cl)c3ncsc23)c1
Cc1ccc(=O)n(CC(=O)N2CCC(Cc3ccccc3)CC2)n1
O=S(=O)(c1cccc(Cl)c1Cl)N1CCN(c2ccc(-c3ccccc3)nn2)CC1
O=C(C1CCN(c2ccc(-c3ccccc3)nn2)CC1)N1CCN(Cc2ccccc2)CC1
COc1ccc(N2CCN(CCCn3c(C)cn4c5c(=O)[nH]c(=O)n(C)c5nc34)CC2)cc1
O=C(O)CCC/C=C\C[C@@H]1[C@@H](/C=C/C(=O)COc2cccc(C(F)(F)F)c2)[C@H](O)C[C@@H]1O
O=C(c1cc(-c2ccco2)[nH]n1)N1CC(c2nc(-c3ccc[nH]c3=O)no2)C1
COc1ccc(OCc2noc(CNC(=O)/C=C/c3cccs3)n2)cc1
COc1ccc(OCc2noc(CNC(=O)c3ccc4nsnc4c3)n2)cc1
CC1CCC(NC(=O)C2CCN(c3nc4c(-c5ccccc5F)csc4c(=O)[nH]3)CC2)CC1 (centres undefined)
Cc1ccc(C)c(NC(=O)CSc2ncnc3nc(N4CCc5ccccc5C4)sc23)c1
O=C1NC(=NCCc2cccc(F)c2)S/C1=C\c1ccc2ncccc2c1
O=C(NCCC(O)c1cccc2ccccc12)Nc1ccccc1 (centres undefined)
O=C(Cc1ccccc1Cl)N1CCCC(c2nnc(-c3ccccc3F)s2)C1 (centres undefined)
CC(=O)Nc1nc2c(s1)CN(CC(=O)Nc1ccc(OC(F)(F)F)cc1)CC2
CCOCCn1c(-n2nc(C)cc2C)nc2c1c(=O)n(Cc1ccccc1F)c(=O)n2C
CCOC(=O)C1CCc2sc(NC(=O)CCc3c(C)nn(C)c3C)nc21 (centres undefined)
O=S(=O)(/C=C/c1ccccc1)NCc1ccc(C(O)c2cccs2)s1 (centres undefined)
COC(=O)c1ccccc1NC(=O)Cn1nc2nc(N3CCCC(C)C3)ccn2c1=O (centres undefined)
Cc1cccc(Cn2c(N3CCC(C(N)=O)CC3)nc3c2c(=O)[nH]c(=O)n3C)c1
CCCn1c(=O)c2cc(Cl)ccc2n2c(SCC(=O)Nc3ccc4c(c3)OCO4)nnc12
O=C(NCc1ccc2c(c1)OCO2)C1CCN(c2ncnc3c2sc2ncccc23)CC1
COc1ccc2c(=O)c3c(oc2c1)C(=O)N(CCCN(C)C)C3c1ccccc1 (centres undefined)
CC(=O)Nc1cccc(C#Cc2cncnc2Nc2ccc(OCc3cccc(F)c3)c(Cl)c2)n1
O=S(=O)(Cc1nc(-c2ccc(OCc3ccccc3)cc2)no1)c1ccccc1
O=C(NC1CCN(C(=O)c2cn(-c3ccc(Cl)cc3)nn2)CC1)C1CCCC1
COc1cccc(CSc2nc(C)c(CC(=O)Nc3cccc(Cl)c3C)c(=O)[nH]2)c1
COc1cc(-c2nc(CSc3nc4ccccc4c(=O)n3C)c(C)o2)cc(OC)c1OC
Cc1cn2c3c(=O)n(Cc4ccc(Br)cc4)c(=O)n(C)c3nc2n1CCCO
COc1ccc(S(=O)(=O)Nc2cccc(N3CCCCC3=O)c2)cc1
C#CCn1c(COc2ccccc2OC)nc2ccccc21
O=C(CCSc1ccccc1)NCCCn1ncccc1=O
CC(O)C(O)(C(=O)OCc1ccccc1NC(=O)CCC(=O)O)C(C)O (centres undefined)
O=C(Nc1cnoc1)c1ccc(OC(F)(F)F)cc1
Cc1nc(-c2noc(-c3cccnc3)n2)cn1CC(=O)N1CCc2ccccc21
O=C(Nc1cccc(F)c1)c1sccc1S(=O)(=O)N1CCN(c2ccccc2)CC1
